Test results reported in PubChem BioAssay AID485344 (National Center for Advancing Translational Sciences (NCATS), 2010).
The campaign covered roughly 340,000 compounds. About 6,900 (2%) were called active. Cut-off read from the data, not from the text of the source: active = inhibition above about 30%; inactive = below that, where a call was filed. Only a selection was taken, and actives are over-represented in it overall.

Target: D(2) dopamine receptor (Homo sapiens) (UniProt P14416)
Assay: HTS Assay for Allosteric Antagonists of the Human D2 Dopamine Receptor: Primary Screen for Antagonists; note: 0% is about no effect
Conditions: HEK293 TREx D2 cells, calcium flux, dopamine EC80; at 10 µM; active compounds read high
Summary of the method: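 Calcium mobilization kinetics were recorded at 1 s intervals in tetracycline-induced HEK293 T-REx D2 cells, first for 180 s after compound addition and then 180 s after EC80 dopamine.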

D(2) dopamine receptor (Homo sapiens), sequence (P14416 whole entry, looked up): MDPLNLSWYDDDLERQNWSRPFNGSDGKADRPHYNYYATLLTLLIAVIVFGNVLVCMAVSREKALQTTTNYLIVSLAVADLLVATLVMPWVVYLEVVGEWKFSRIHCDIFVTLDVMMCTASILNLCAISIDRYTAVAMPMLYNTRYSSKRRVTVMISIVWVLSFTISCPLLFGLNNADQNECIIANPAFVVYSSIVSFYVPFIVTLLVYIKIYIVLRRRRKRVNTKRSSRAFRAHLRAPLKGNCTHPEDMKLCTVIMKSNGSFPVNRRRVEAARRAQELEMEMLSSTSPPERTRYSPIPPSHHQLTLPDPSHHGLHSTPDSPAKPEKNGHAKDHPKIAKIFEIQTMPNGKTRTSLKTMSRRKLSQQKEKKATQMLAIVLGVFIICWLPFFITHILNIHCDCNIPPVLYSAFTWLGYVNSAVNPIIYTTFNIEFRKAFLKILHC

inhibition, inactive:
O=S(=O)(NCCCCCCNS(=O)(=O)c1c(F)cccc1F)c1ccc2c(c1)OCCO2 -4.68%, Cc1nc(SCC(=O)NC2CCCCC2C)c(C#N)c(C)c1C (stereo unspecified) -2.83%, O=c1ccc2c(-c3ccccc3S(=O)(=O)O)c3ccc(O)c(O)c3oc-2c1O 13.3%, O=[N+]([O-])c1ccc(O)c(/C=N/Nc2ccccc2[N+](=O)[O-])c1 20.9%, Cc1cccc(C(=O)NCC(=O)OCC(=O)N(C)CC(=O)Nc2ccccc2Cl)c1 -38.4%, C=C1CCC(N(O)c2cc(C)on2)C(=C)CCC2C1CC2(C)C (stereo unspecified) -0.609%, CCc1nn(CC(=O)N2CCN(CC)CC2)c(=O)c2cccn12 1.45%, O=C(CN1CCN(c2ccc(Cl)cc2)CC1)c1ccccc1 22.1%, Cc1ccc(N(C(=O)CC2NC(=O)NC2=O)C2(C(=O)NC3CCCC3)CCCCC2)cc1 (stereo unspecified) -9.9%, OCC1(CCOc2ccccc2)CCN(Cc2cn[nH]c2-c2ccccc2)CC1 -12.6%, O=C(c1ccc(OC2CCN(C/C=C/c3ccc(F)cc3)CC2)cc1)N1CCCCC1 26.2%, O=C(CCCN1C(=O)/C(=C\c2ccccc2)SC1=S)Nc1ccccc1O -8.37%, CCOc1cc2[nH]c(=O)n(Cc3ccc(C(=O)NCCCN4CCCC4=O)cc3)c(=O)c2cc1OCC 9.71%, CN(C)C(CNC(=O)c1cccc(S(=O)(=O)Nc2ccc(Br)cc2)c1)c1ccco1 (stereo unspecified) 22.1%, O=C(COC(=O)Cc1ccc(Br)cc1)Nc1ccc(N2CCOCC2)cc1 22.4%, CCOc1ccc(S(=O)(=O)N2CCC(c3ccccc3)CC2)cc1C(=O)O -17.4%, Cc1ccc(CN2CC(C(=O)N3CCN(S(=O)(=O)c4ccccc4)CC3)CC2=O)cc1 (stereo unspecified) -4.27%, Cc1cc(F)ccc1S(=O)(=O)Nc1ccc(C(=O)N(C)Cc2ccco2)cc1 2.47%, COc1ccc(OC)c(NC(=S)N2CCc3ccccc3C2)c1 16.6%, Cc1ccc(S(=O)(=O)CCC(=O)OCC(=O)NCCc2ccc(S(N)(=O)=O)cc2)cc1 -1.28%, Cc1ccc(C)c(OCC(=O)N2CCN(C(=O)c3ccco3)CC2)c1 -1.29%, COc1cccc(C2=CC(=O)C[C@H](c3ccc(OC)c(OC)c3)C2)c1 9.37%, O=C(CN1CCN(c2ccccc2O)CC1)NC(=O)NCc1ccccc1 -6.15%, CCOC(=O)c1c(C)oc(C)c(C(=O)OCC)c1=O -5.88%, Nc1c(N(Cc2ccco2)C(=O)c2cccc(F)c2)c(=O)[nH]c(=O)n1Cc1ccccc1 11.2%, C/C(N)=C(/C#N)C(=O)COC(=O)CNS(=O)(=O)c1ccc(C)cc1 12.5%, COc1cc2[nH]c(=O)n(CCC(=O)NC3CCN(Cc4ccccc4)CC3)c(=O)c2cc1OC -8.24%, Cc1ccc(C(=O)OCC(=O)NCc2cc(C)c(O)c(C)c2)cc1S(=O)(=O)N1CCCCC1 14.2%, CCN(CC)S(=O)(=O)c1ccc(N2CCOCC2)c(NC(=O)c2ccc(=O)n(C)n2)c1 -40.6%, CC(NC(=O)c1ccccc1F)c1cccc2ccccc12 (stereo unspecified) 10.4%, CCOC(=O)[C@H]1[C@H]2COc3ccc(Cl)cc3[C@@H]2N2C(=O)c3cc(C)ccc3NC(=O)[C@@]12C -4.21%, CC1CCCCC1NC(=O)COC(=O)Cc1ccc(Cl)cc1 (stereo unspecified) -14.4%, Cc1ccc(NC(=O)C(c2ccccc2)N2CCN(C(=O)c3ccco3)CC2)cc1 (stereo unspecified) -0.875%, CC(=O)Nc1ccc(NC(=O)CSc2nnc(C3CC3)n2-c2ccccc2)cc1 2.45%, O=C(CCC1CCCN(C(=O)Cc2ccc(F)cc2)C1)N1CCN(c2ccccn2)CC1 (stereo unspecified) -9.86%

inhibition, active:
COc1cccc(C2CC(c3cccs3)=NN2C(=O)CSC2=NCCS2)c1OC (stereo unspecified) 31.4%, Cc1ccnc(Nc2nc3ccccc3s2)n1 39.5%, COc1cc(CN2CCN(Cc3ccc(C)cc3)CC2)c([N+](=O)[O-])cc1OC 88.1%, Cc1c(/C=N\NC(=O)c2cc3ccccc3o2)c2ccccc2n1C 33.1%, c1ccc2cc3[nH]c(CN4CCCCC4)nc3cc2c1 58.4%, COC(=O)c1ccc(CN(c2ccccc2OC)S(=O)(=O)c2cccs2)o1 36%, COc1ccccc1-c1cc(C(=O)NCCCn2ccnc2)no1 45.9%, Cc1ccccc1OCC(O)CN1CCN(c2ccccn2)CC1 (stereo unspecified) 87.2%, CC(=O)C1=C(C)NC2=C(C(=O)CC(C)(C)C2)C1C (stereo unspecified) 34%, CCOC(=O)c1c(C)[nH]c(C2=NNC(=NC(C)COC)SC2)c1C (stereo unspecified) 36%, O=C(COc1ccc([N+](=O)[O-])cc1)Nc1cccc(C(=O)Nc2ccccc2C(=O)O)c1 52%
